High-throughput results (PubChem)
Giardia kill – Giardia lamblia killing; Giardia lamblia trophozoite viability; activity change, % at 7.66 µM, hits read low; 340,000 compounds, 0.15% hits; AID 540267; in the data active = activity change below about -80%; inconclusive = between about -30% and that limit;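 note: parasites exposed to compound for two days anaerobically before the ATP read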
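Giardia trophozoites, 100 cells per well, were exposed to compounds for 48 hrs at 37 deg C under anaerobic conditions; viability was then read as ATP content by bioluminescence after 15-30 min at room temperature.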
RORg inh – blocks mouse ROR gamma transcriptional activity; Potency, µM (titrated, usually from 53.6 µM), hits mostly inhibitors; Drosophila S2 Gal4-RORgamma UAS-luciferase reporter, 20 h; 310,000 compounds, 5.4% hits; P51450; note: nearly all actives have a fitted effect of over 60% in size
Target sequence (P51450 whole entry, looked up, the tested form may be a part): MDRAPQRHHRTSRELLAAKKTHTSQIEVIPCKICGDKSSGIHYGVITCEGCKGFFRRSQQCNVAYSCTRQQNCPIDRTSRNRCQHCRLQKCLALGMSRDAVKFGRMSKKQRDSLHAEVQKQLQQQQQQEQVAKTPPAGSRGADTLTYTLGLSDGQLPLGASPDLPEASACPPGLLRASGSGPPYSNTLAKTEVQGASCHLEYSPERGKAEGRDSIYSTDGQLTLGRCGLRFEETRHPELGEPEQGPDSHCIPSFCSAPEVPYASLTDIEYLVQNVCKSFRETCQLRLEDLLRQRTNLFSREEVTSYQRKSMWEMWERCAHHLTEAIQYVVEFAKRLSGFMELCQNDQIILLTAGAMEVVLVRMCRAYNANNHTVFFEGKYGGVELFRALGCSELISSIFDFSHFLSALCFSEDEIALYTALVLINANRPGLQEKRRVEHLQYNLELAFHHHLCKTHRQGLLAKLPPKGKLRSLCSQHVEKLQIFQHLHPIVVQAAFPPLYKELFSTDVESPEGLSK
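A Gal4/UAS one-hybrid system in insect cells: metallothionein-promoter Gal4–ROR gamma fusion plus Photinus luciferase reporter. Copper sulfate 700 uM final, 20 hr ambient incubation, luminescent detection after 10 min with reagent.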
ELG1 repair inh – inhibitors of ELG1-dependent DNA repair in HEK293T cells; HEK293T ELG1-luciferase reporter, luminescence, 16 h; DNA damage induced by 5-fluorouridine; Potency, µM (highest dose often 46.1 µM), most hits filed as inhibitors; 330,000 compounds, 2.3% hits; AID 504467; note: nearly all actives have a fitted effect of over 55% in size
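In this reporter screen, reduction of luminescence relative to DMSO vehicle indicated activity. Compounds and 5-fluorouridine were added together to 2,000 cells per well, incubated for 16 hr at 37 °C, then developed with ONE-Glo.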
p53 reactivator – restores transcriptional activity of mutant p53; H1299 p53-A138V BP100-luciferase reporter, luminescence, 24 h; Potency, µM (titrated, usually from 92.2 µM), usual class: activators; 320,000 compounds, 0.063% hits; AID 504706; note: nearly all actives have a fitted effect of over 45% in size
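H1299 (p53-null), stable ts p53-A138V + BP100-Luc; 1000 cells/well, Opti-MEM/10% FBS; cpd 4 pt, 1:5; 24 h, 37 deg C, 5% CO2; detection reagent 10 min RT; luminescence.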
BRCA1 expr up – activators of BRCA1 expression | MCF7-BRCA1-FFLuc reporter, luminescence, 48 h; response scale: scaled: vehicle 0%, 10 µM genistein 100% | Potency, µM (highest dose often 46.1 µM), usual class: activators | 380,000 compounds, 1.1% hits; note: nearly all actives have a fitted effect of over 80% in size
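Luminescence from a BRCA1-driven firefly luciferase in MCF7 cells was read after 48 h compound exposure at 37 C. Data normalized against DMSO and a 10microM genistein activation control, then curve-fitted across the titration.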
VP16 counter – Gal4-VP16 reporter inhibition counter-screen; Drosophila S2 Gal4-VP16 UAS-luciferase, luminescence, 20 h; Potency, µM (series often up to 53.6 µM), usual class: inhibitors; 310,000 compounds, 3.5% hits;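 note: Gal4-VP16 expression switched on by copper sulfate through the metallothionein promoter; nearly all actives have a fitted effect of over 50% in size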
Numbers stand for hits; 0 = inactive; ? = inconclusive; - = not tested or not shown; ! = a repeat was not active; [ ] = dose if it differs, or a comment. The list is not random: actives were taken first. Their share in the collection is about 7.6%. Unless noted, calls come from the whole dose curve; as a rule, active = well fitted curve in the direction sought with a large enough effect; inconclusive = small, poorly fitted or top-dose-only effect, or another doubt; inactive = no such curve, though single readings can be large; an effect the other way counts as inactive or inconclusive.

SMILES	Giardia kill	RORg inh	ELG1 repair inh	p53 reactivator	BRCA1 expr up	VP16 counter
COc1ccccc1NS(=O)(=O)c1ccc(O)c(C(=O)OCC(=O)c2ccc(Cl)cc2Cl)c1	0	0	0	0	0	0
CC1CCN(c2ccc3nnc(CCC(=O)Nc4ccc(F)cc4)n3n2)CC1	0	0	0	0	0	0
COC(=O)C1=C(C)N(Cc2ccccc2)C(=NCc2ccc(OC)cc2)N[C@H]1c1ccc(Br)cc1	-	0	-	-	-	0
O=C(/C=C/c1ccc2c(c1)OCCO2)c1ccccc1	0	0	?	?	7.08µM	?
COc1ccc2sc(-c3ccc(S(C)(=O)=O)cc3)c(C#CCO)c2c1	0	-	?	0	0	-
O=C(CSCc1nc2ccccc2[nH]1)N1CCN(c2ccc(F)cc2)CC1	0	?	?	0	0	?
CCCCCC(C)NC(=S)NC(=O)c1cc(S(=O)(=O)N2CCOCC2)ccc1C (centres undefined)	0	10µM	?	0	0	11µM
Cc1cc(OCCOc2cccc3cccnc23)cc(C)c1Cl	0	20µM	0	0	0	0
CCN(CC)S(=O)(=O)c1ccc(N=Nc2cc(C)cc(Br)c2O)cc1	0	-	-	-	0	-
COc1ccc(NC(=O)c2nc[nH]c2C(=O)N2CCN(c3ccccc3)CC2)cc1	0	5.6µM	0	0	0	11µM
N=C1C(c2nc3ccccc3s2)=C(O)CN1Cc1ccco1	0	?	?	?	7.1µM	0
CSc1cccc(NC(=S)N(CCN(C)C)C(C)c2ccncc2)c1 (centres undefined)	0	?	0	0	0	0
Cc1ccc(NC(=O)c2nc[nH]c2C(=O)N[C@@H](C)C(=O)OC(C)(C)C)cc1	0	6.3µM	0	0	0	?
COc1ccc(OCc2cc(C(=O)NCC3CCCCO3)no2)c(Cl)c1 (centres undefined)	0	0	?	?	12.6µM	0
O=C(CSc1ccsc1[N+](=O)[O-])N1CCN(c2ccccn2)CC1	?	0	0	0	0	0
CCOC(=O)c1cc([N+](=O)[O-])c([N+](=O)[O-])cc1NC(C)=O	0	5µM	?	0	0	3.2µM
CC(=O)c1ccc(N2CCN(C(=O)C3CCCN(c4ncnc5c4nc4n5CCCCC4)C3)CC2)cc1 (centres undefined)	0	0	2.3µM	0	0	0
Oc1cccc(/C=N/Nc2cc(N3CCCC3)nc(N3CCCC3)n2)c1	0	0	25.9µM	0	0	0
CC(/C=C/c1ccco1)=N\NC(=O)c1cccc(Cl)c1	0	3.98µM	0	0	0	3.55µM
CCc1cc(=O)oc2cc(OCc3ccc(C(=O)O)o3)ccc12	0	0	?	?	6.31µM	0
O=C(CN1C2CCCC1CC(NC(=O)C1CCCCC1)C2)NCc1ccc(F)cc1 (centres undefined)	0	0	12µM	0	0	?
FC(F)(F)c1cccc(Cc2noc(CN3CCSCC3)n2)c1	0	0	0	0	0	0
Cc1cc(Br)ccc1NC(=O)COc1cc(=O)n(C)c2ccccc12	-	-	-	-	0	-
OC1(c2ccc(F)cc2)CCN(Cc2cccnc2)CC1	0	0[1.91 µM]	0	-	0	0
Cc1ccc(OCc2cc(=O)n3c(-c4ccccc4)csc3n2)cc1	-	-	-	-	0	-
SMILES	Giardia kill	RORg inh	ELG1 repair inh	p53 reactivator	BRCA1 expr up	VP16 counter
CC(OC(=O)c1ccc(Cl)c([N+](=O)[O-])c1)C(=O)N1CCN(Cc2ccccc2)CC1 (centres undefined)	0	-	0	0	0	-
COc1cc(CNC(=O)c2cc(C(=O)NCc3cc(OC)cc(OC)c3)n(C)n2)cc(OC)c1	0	-	20.6µM	0	0	-
CCOC(=O)N1CCN(C(=O)c2ccc3nc(-c4ccccc4)c(-c4ccccc4)nc3c2)CC1	0	0	23µM	0	0	0
BrC(=C\c1ccccc1)/C=N/Nc1nc(N2CCOCC2)nc(N2CCOCC2)n1	0	0	16µM	0	0	?
O=C(O)CCCC(=O)Nc1ccc2c(c1)oc1ccccc12	0	11µM	0	0	0	?
O=C(Nc1ccc2oc(-c3ccncc3)nc2c1)c1ccc([N+](=O)[O-])o1	-80.1	0	?	0	0	0
Brc1ccc(-c2nnc(-c3ccco3)o2)cc1	0	0	?	?	?	0
O=C(CN1C(=O)C(=O)N(Cc2ccccc2)C1=O)c1ccc[nH]1	0	-	?	0	0	-
CC(C)C(=O)N1CCN(c2nc(-c3ccccc3)c3c(c2C#N)CCCC3)CC1	0	0	?	0	0	0
Cc1ccccc1OCC(=O)NCCC1=CCCCC1	0	?	0	0	0	?
O=c1c2ccccc2nnn1COc1cccc2ccccc12	0	0	?	0	8.9µM	0
COc1ccc(NC(=O)c2cccnn2)cc1	0	0	?	0	12.6µM	0
COC(CNC(=O)C1CCCN1C(=O)OCc1ccccc1)OC (centres undefined)	0	0	0	0	0	0
NC(=O)C1CCN(C(=O)c2ccc3nc(-c4ccccc4)c(-c4ccccc4)nc3c2)CC1	0	0	0	0	0	0
CN(C)S(=O)(=O)c1ccc(NC(=S)NC(=O)c2cccs2)cc1	0	8.9µM	0	0	0	0
O=C(CSc1ncccn1)NCc1cccc(Cl)c1	0	0	?	0	11µM	0
Cc1ccc(NC(=S)N(Cc2ccco2)C(C)c2cccs2)c(Cl)c1 (centres undefined)	0	0	0	0	0	0[10 µM]
O=C(NCC1CCCO1)c1cccc2c1C(=O)c1ccc(N3CCC(Cc4ccccc4)CC3)cc1S2(=O)=O (centres undefined)	0	-	2.59µM	0	0	-
O=C1NC(=Nc2ccccc2)SC1Cc1ccccc1 (centres undefined)	0	0	0	0	0	0
Nc1nc(-c2ccc3ccccc3c2)cs1	0	0	?	0	?	?
CCn1c2ccccc2c2nnc(SCc3ccccc3)nc21	0	?	0	0	0	?
Cc1csc(NC(=O)c2ccc(Br)s2)n1	0	10µM	?	?	0	?
COc1ccc(C(=O)Nc2ccncc2)cc1[N+](=O)[O-]	0	0	0	-	0	0
CC(C)(C)c1ccc(OCCNC(=S)NC(=O)c2cccnc2)cc1	0	13µM	0	0	0	?
COc1ccc(C(=O)CC(=O)c2ccc(F)cc2)cc1	0	-	-	-	?	-
SMILES	Giardia kill	RORg inh	ELG1 repair inh	p53 reactivator	BRCA1 expr up	VP16 counter
Brc1ccc(-c2noc(C3CCCCC3)n2)cc1	0	0	?	0	0	0
Cc1cc(C2=NNC(=NC3CC3)SC2)c(C)n1-c1ccccc1	?	2.51µM	4.61µM	0	0	6.31µM
Cc1nc2ccc(Br)cn2c1C(=O)N/N=C\c1ccccc1Cl	0	7.1µM	0	-	0	?
O=C(NC1CCCCC1)N1CCN(c2nc(-c3ccccc3)cs2)CC1	0	11.2µM	0	0	0	?
Cc1nn(-c2ccccn2)c2nc(-c3cccs3)cc(C(=O)NCc3ccco3)c12	0	14µM	?	0	0	?
COC1(c2ccccc2)NC(=S)NN=C1c1ccccc1 (centres undefined)	0	11µM	0	0	0	?
Cc1ccc(C)c(NC(=S)NCc2ccc3c(c2)OCO3)c1	0	?	0	0	0	0[0.365 µM]
CCOc1ccc(C2C(C#N)=C(N)Oc3nc[nH]c(=O)c32)cc1 (centres undefined)	0	0	0	0	0	0
CCOC(=O)C1CCCNC1=O (centres undefined)	0	0	0	0	0	0
CN1CCN(C(=O)c2ccc(COc3ccc(C(C)(C)C)cc3)o2)CC1	0	?	?	0	3.5µM	?
